HP1b chromo inh: HP1-beta chromodomain-methylated histone interaction inhibition; hit rate 0.56% among 390,000; P83916; AID 540317; AlphaScreen HP1-beta / biotin-H3K9me3 peptide binding; Potency, µM (doses to about 114 µM), for inactives: at the top dose activity change, negative = inhibition, usual class: inhibitors; further: nearly all actives have a fitted effect of over 70% in size
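Compound inhibition of the preformed complex between 50 nM HP1-beta and 50 nM biotinylated H3K9me3 peptide was read by AlphaScreen. Buffer was PBS pH 7.4 with 0.01% Tween-20. Incubations ran 30 min at room temperature, with 10 ug/mL donor/acceptor beads.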
G9a block: G9a (human) methyltransferase inhibition | AID 504332 | Potency, µM (doses to about 102 µM), for inactives: at the top dose activity, negative = inhibition, actives largely listed as inhibitors | hit rate 8.8% among 350,000 | G9a H3K9 monomethylation, AlphaScreen, 2 h | Q96KQ7; further: on the % scale 0 is the no-effect control and ±100 the full control effect; nearly all actives have a fitted effect of over 75% in size
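Step 1: enzyme (final 20 nM) with compound, 15 min RT. Step 2: substrate peptide 500 nM and SAM 20 uM, 2 h RT. Step 3: anti-H3K9me1 antibody and AlphaScreen beads, 10 min, then plate read.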
JMJD2A Tudor: inhibitors of human JMJD2A Tudor domain; AlphaScreen JMJD2A-Tudor / H3K4me3 peptide binding; Potency, µM (doses to about 114 µM), without a hit: at the top dose activity change, negative = inhibition, actives largely listed as inhibitors; hit rate 4.4% among 390,000; further: on the % scale 0 is the no-effect control and ±100 the full control effect; nearly all actives have a fitted effect of over 50% in size
L3MBTL1 inh: L3MBTL1 (human) inhibition; AID 485360; Q9Y468; Potency, µM (highest dose often 57.1 µM), for the others: at the highest dose activity, negative = inhibition, hits mostly inhibitors; hit rate 0.66% among 230,000; AlphaScreen L3MBTL1–H3K9me1 peptide binding; further: on the % scale 0 is the no-effect control and ±100 the full control effect; nearly all actives have a fitted effect of over 60% in size
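L3MBTL1 (50 nM) pre-complexed 30 min with biotinylated H3(1-15)K9me1 peptide (75 nM), then compounds added for 30 min at room temperature; AlphaScreen streptavidin donor/nickel chelate acceptor beads (10 ug/mL final) read after 30 min dark incubation.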
GLS inhibitor: blocks human kidney-isoform glutaminase activity. O94925. GLS enzymatic activity, qHTS titration. Potency, µM (doses to about 45.5 µM), inactives show at the highest dose activity change, negative = inhibition, most hits filed as inhibitors. hit rate 0.21% among 410,000. AID 624170; further: on the % scale 0 is the no-effect control and ±100 the full control effect
Target sequence (O94925 whole entry, looked up, canonical isoform): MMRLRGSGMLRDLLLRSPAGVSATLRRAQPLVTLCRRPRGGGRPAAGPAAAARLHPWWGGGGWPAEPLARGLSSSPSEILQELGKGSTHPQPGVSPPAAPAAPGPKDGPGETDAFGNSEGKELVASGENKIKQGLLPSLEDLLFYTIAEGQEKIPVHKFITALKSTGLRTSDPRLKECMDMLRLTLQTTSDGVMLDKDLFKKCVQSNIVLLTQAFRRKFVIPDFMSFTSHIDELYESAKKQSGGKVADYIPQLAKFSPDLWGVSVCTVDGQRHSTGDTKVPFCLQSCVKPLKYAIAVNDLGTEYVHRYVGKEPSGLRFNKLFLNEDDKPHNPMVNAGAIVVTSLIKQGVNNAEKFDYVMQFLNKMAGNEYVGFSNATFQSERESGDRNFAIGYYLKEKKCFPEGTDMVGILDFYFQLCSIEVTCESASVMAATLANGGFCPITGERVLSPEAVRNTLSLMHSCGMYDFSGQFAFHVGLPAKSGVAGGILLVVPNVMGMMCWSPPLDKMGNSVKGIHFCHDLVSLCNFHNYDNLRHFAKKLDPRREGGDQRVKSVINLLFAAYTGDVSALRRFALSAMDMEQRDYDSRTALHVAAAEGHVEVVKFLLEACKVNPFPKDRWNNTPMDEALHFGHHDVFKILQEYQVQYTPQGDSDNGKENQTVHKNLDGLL
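hKGA; 45 mM KH2PO4 pH 8.2 + 0.02% Tween-20; cpd via pin tool; 1 mM Gln soln; GluOx/HRP/Amplex Red; RT 30 min; fluor. t0 & final.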
BAZ2B block: inhibitors of human BAZ2B bromodomain; Q9UIF8; Potency, µM (series often up to 114 µM), for inactives: at the highest dose activity change, negative = inhibition, most hits filed as inhibitors; hit rate 4.4% among 360,000; AlphaScreen BAZ2B-H3K14Ac peptide displacement; further: on the % scale 0 is the no-effect control and ±100 the full control effect; nearly all actives have a fitted effect of over 60% in size
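AlphaScreen displacement: compounds (up to 110uM) incubated 30 min at room temperature with a preformed 50 nM BAZ2B/50 nM biotinylated H3K14Ac peptide complex in PBS pH 7.4 with Tween-20. Donor and acceptor beads at 10 ug/mL final added, 20 min light-protected before reading.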
Starred values were filed as active, the others as inactive; u = inconclusive; x = no result given; [ ] = remark or other dose. Hits are enriched below; roughly 10% of the tested compounds scored in any of these assays. The call rests on the fitted dose curve; in most records, active means well fitted curve in the direction sought with a large enough effect; inconclusive means small, poorly fitted or top-dose-only effect, or another doubt; inactive means no such curve, though single readings can be large; an effect the other way counts as inactive or inconclusive. Potency means the concentration at half of the fitted maximal effect.

SMILES | HP1b chromo inh | G9a block | JMJD2A Tudor | L3MBTL1 inh | GLS inhibitor | BAZ2B block
O=C(NCc1ccc(F)cc1)c1cccc2c1C(=O)c1ccc(N3CCOCC3)cc1S2(=O)=O | 44% | 5%[0.501 µM] | 79µM* | 0% | 7% | -7%
Cc1cc(=O)[nH]c(N/N=C/c2c(F)c(F)c(F)c(F)c2F)n1 | 31% | -1% | 15% | x | 14% | u
O=C(NCCCn1ccnc1)c1ccncc1 | 11% | 6%[12.7 µM] | -13% | -9% | -3% | 56µM*
COc1ccc(NC(=O)CSc2nc(N)c(C(=O)Nc3ccc(N(C)C)cc3)s2)cc1 | 7% | u | -12% | x | 1% | -29%
Clc1ccc(Cc2nn3c(Cn4nnc5ccccc54)nnc3s2)cc1 | -19% | u | -13% | -3% | 0% | 0%
CSc1ccc(CNC(=O)CN2C(=O)C3CCCCN3c3ccc(C(=O)N4CCCC4)cc32)cc1 (stereo unspecified) | 22%[57 µM] | -17%[59 µM] | -14% | x | 27% | -13%
COc1ccc(OC)c(NC(=O)Cn2cc(C(=O)c3cccs3)c3ccccc32)c1 | 14% | -3%[59 µM] | -23% | x | -3% | -17%[57.1 µM]
CCCCn1c(N)c(N(Cc2ccccc2OC)C(=O)CN2C(=O)NC(C)(c3ccccc3)C2=O)c(=O)[nH]c1=O (stereo unspecified) | 7% | 5.6µM* | -17% | 14% | 32% | 0%
CCn1c(=O)cc(OCC(=O)N(C)c2cc(Cl)ccc2C)c2ccccc21 | 11% | -19%[59 µM] | -14% | x | 1% | u
COc1ccc2[nH]c(C)c(CCN3C(=O)C4CC=CCC4C3=O)c2c1 (stereo unspecified) | -14% | u | 25µM* | -7% | 17% | u
O=C(CCn1cnc(-c2ccccc2)c1-c1ccccc1)N/N=C/c1ccc(O)cc1 | u | u | 25µM* | -1% | 15% | u
Cc1ccc(S(=O)(=O)NC(=O)NN2CC3CCCC3C2)cc1 (stereo unspecified) | 73% | 7%[2.33 µM] | 89µM* | x | 39% | u
Cc1cc(OC(=O)c2ccccc2Cl)c([N+](=O)[O-])c(=O)[nH]1 | 36% | -17% | -17% | 6% | -33% | u
CCc1ccccc1NC(=O)N1CC(CC)Oc2ccc(Cl)cc21 (stereo unspecified) | 113% | 32%[59 µM] | 30% | x | 9% | 20%
CN(C)c1ccc(-c2sc(Nc3ccccc3)n[n+]2-c2ccc(F)cc2)cc1 | 1% | x | u | 60% | 13% | 10%
COc1ccc2cc(CCNS(=O)(=O)c3ccc(C)cc3)c(=O)[nH]c2c1 | 10% | 5%[59 µM] | -7% | x | -2% | -5%
CCOC(=O)c1c(N)n(-c2ccccc2CC)c2nc3ccccc3nc12 | 49% | -15%[59 µM] | -12% | x | 5% | 8%
Cc1ccccc1CNCc1cccnc1 | -3% | 0%[59 µM] | -9% | x | 8% | 7%
CNc1nc(-c2ccc3c(c2)CCN3C(=O)c2ccccc2F)c(C)s1 | -5% | 35µM* | -30% | -1% | 9% | -15%
Cc1c(-c2n[nH]c(=S)n2-c2ccc(Br)cc2)nnn1-c1ccc(Cl)cc1 | 3% | u | u | -12% | -8% | -37%
CC(=O)N1c2c(cc(Br)cc2S(=O)(=O)N2CCN(c3ccccn3)CC2)CC1C (stereo unspecified) | 4% | u | -19% | x | 0% | -36%
COc1ccccc1CNC(=O)c1ccccc1C(=O)NC(CC(C)C)C(=O)NCc1ccccc1OC (stereo unspecified) | 3% | -5%[59 µM] | 35µM* | x | 7% | u
Cc1ccc(OCCCC(=O)Nc2cc(S(=O)(=O)N3CCOCC3)ccc2N2CCOCC2)cc1 | 1% | 56µM* | -18% | -7% | 6% | -5%
O=C(O)c1ccc(-c2ccc(/C=c3/sc4nc5ccccc5n4c3=O)o2)cc1Cl | 18µM* | 5µM* | 20µM* | x | 10µM* | 40µM*
CCC(N)(C(=O)O)c1ccc(C(=O)O)cc1 (stereo unspecified) | x | 21%[59 µM] | x | x | x | x
SMILES | HP1b chromo inh | G9a block | JMJD2A Tudor | L3MBTL1 inh | GLS inhibitor | BAZ2B block
Oc1ccc(Cc2ccccc2)c2cccnc12 | 34% | x | 79µM* | x | u | x
CCCc1nnc(NC(=O)CCC(=O)N2CCN(CCn3c(C)ccc3C)CC2)s1 | 14% | 71µM* | -3% | -8% | -21% | -10%
Cc1ccc(SCC(=O)NCCN2C(=O)CSC2=O)cc1C | 29% | -4%[59 µM] | -11% | x | 3% | 7%
Cc1ccc2c(Cl)c(C(=O)NCC3CCCO3)sc2c1 (stereo unspecified) | 12% | 8% | -9% | 4% | 7% | -1%
Cc1cc(S(=O)(=O)ON2C(=O)c3ccccc3C2=O)ccc1F | u | 7.1µM* | 79µM* | x | 26% | -26%
Cn1c(=O)n(C)c2cc(/C=N/N=C3/NC(=O)C(CC(=O)O)S3)ccc21 (stereo unspecified) | u | -14% | 32µM* | -24% | 0% | 50µM*
Cc1ccc(Cl)cc1N1CCN(c2nc3ccccc3c3nc(-c4cccnc4)nn23)CC1 | 18% | u | 5% | x | -19% | 2%
O=C(c1cccs1)N1CCc2c([nH]c3ccccc23)C1c1ccccn1 (stereo unspecified) | -1% | 45µM* | u | -8% | 13% | u
Cc1[nH]c(-c2ccc(F)cc2)cc1C(=O)N1CCN(c2ccccc2F)CC1 | u | 71µM* | u | x | -31% | u
O=C(CSc1n[nH]c(-c2ccccn2)n1)Nc1ccc(Cl)cc1 | 56% | 35% | 10µM* | x | 0% | 5µM*
CS(=O)c1ccccc1-c1nc(-c2cccc(Cl)c2)no1 (stereo unspecified) | -2% | -3% | 35µM* | 19% | -3% | 3%

Screening data (PubChem)
